{"source": "the supplement of paper PMC3414501", "note": "Counter-ions that a name gives are not always drawn. Unmarked numbers belong to inactive results.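 Rule for the calls: active = HIS4 sensitivity z-score above 5 vs DMSO controls; inactive = score 5 or below.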"}
{"test_system": "S. cerevisiae NKY1551 his4x/his4B, sporulating", "test": "HIS4 meiotic recombination assay sensitivity score (z-score vs DMSO controls); higher = stronger inhibition of sporulation/recombination, active = hit call of the paper", "conditions": "stock concentration (mM, diluted 1:100): 7.7", "procedure": "(§1)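 NIH Clinical Collection compounds were added 1:100 from stock (about 100 µM final) to S. cerevisiae. Growth: average doubling time (AvgG) over 24 h of BY4741 (wild-type) or AD1-9 (drug-efflux-pump deficient) in rich media. HIS4: the his4x/his4B heteroallelic recombination reporter strain (SK1) was sporulated 5 h with compound at 30°C, then colony density was read on -his plates after 48 h. Sensitivity score = (compound − mean of 8 DMSO controls)/SD of DMSO controls. Hit cutoffs are >2 for growth and >5 for sporulation.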"}
{"compound": "CCC(COC(=O)c1cc(OC)c(OC)c(OC)c1)(c1ccccc1)N(C)C", "note": "(stereo not drawn) [Trimebutine maleate]", "HIS4 meiotic recombination assay sensitivity score": -1.28}
{"test_system": "S. cerevisiae NKY1551 his4x/his4B, sporulating", "test": "HIS4 meiotic recombination assay sensitivity score (z-score vs DMSO controls); higher = stronger inhibition of sporulation/recombination, active = hit call of the paper", "conditions": "stock concentration (mM, diluted 1:100): 8.7", "procedure": "as §1"}
{"compound": "CC(NC(C)(C)C)C(=O)c1cccc(Cl)c1", "note": "(stereo not drawn) [Bupropion hydrochloride]", "HIS4 meiotic recombination assay sensitivity score": 1.07}
{"test_system": "S. cerevisiae NKY1551 his4x/his4B, sporulating", "test": "HIS4 meiotic recombination assay sensitivity score (z-score vs DMSO controls); higher = stronger inhibition of sporulation/recombination, active = hit call of the paper", "conditions": "stock concentration (mM, diluted 1:100): 9.7", "procedure": "as §1"}
{"compound": "CN1CCC(c2ccc(F)cc2)C(COc2ccc3c(c2)OCO3)C1", "note": "(stereo not drawn) [Methyl paroxetine]", "HIS4 meiotic recombination assay sensitivity score": "10.7 (active)"}
{"test_system": "S. cerevisiae NKY1551 his4x/his4B, sporulating", "test": "HIS4 meiotic recombination assay sensitivity score (z-score vs DMSO controls); higher = stronger inhibition of sporulation/recombination, active = hit call of the paper", "conditions": "stock concentration (mM, diluted 1:100): 10", "procedure": "as §1"}
{"compound": "CS(=O)(=O)Nc1ccc(Cc2noc(-c3ccc4[nH]cc(CCN)c4c3)n2)cc1", "HIS4 meiotic recombination assay sensitivity score": -0.76}
{"compound": "C[C@]12CC[C@H](O)CC1=CC[C@@H]1[C@@H]2CC[C@]2(C)C(=O)CC[C@@H]12", "note": "[Dehydroepiandrosterone]", "HIS4 meiotic recombination assay sensitivity score": 3.07}
{"compound": "C=C1C[C@@H]2[C@H](CC[C@]3(C)C(=O)CC[C@@H]23)[C@@]2(C)C=CC(=O)C=C12", "note": "[Exemestane]", "HIS4 meiotic recombination assay sensitivity score": 3.99}
{"compound": "COC(=O)N1CCN(C(=O)Cc2ccc(Cl)c(Cl)c2)C(CN2CCCC2)C1", "note": "(stereo not drawn)", "HIS4 meiotic recombination assay sensitivity score": -0.89}
{"compound": "NC(=O)C[S+]([O-])C(c1ccccc1)c1ccccc1", "note": "(stereo not drawn) [Modafinil]", "HIS4 meiotic recombination assay sensitivity score": -0.33}
{"compound": "CN1C(=O)COc2c(C(=O)NC3CN4CCC3CC4)cc(Cl)cc21", "note": "(stereo not drawn) [Azasetron]", "HIS4 meiotic recombination assay sensitivity score": 1.08}
{"compound": "c1ccc2c3c([nH]c2c1)CNCC3", "note": "[Tryptoline]", "HIS4 meiotic recombination assay sensitivity score": -3.38}
{"compound": "NC1=NC(=O)C(c2ccccc2)O1", "note": "(stereo not drawn) [Pemoline]", "HIS4 meiotic recombination assay sensitivity score": -0.78}
{"compound": "O=C(O)C(Cl)Cl", "note": "[Dichloroacetic acid]", "HIS4 meiotic recombination assay sensitivity score": -0.62}
{"compound": "COc1cc(N)c(Cl)cc1C(=O)NC1CN2CCC1CC2", "note": "(stereo not drawn) [Zacopride]", "HIS4 meiotic recombination assay sensitivity score": -2.43}
{"compound": "C[C@]12Cc3c[nH]nc3C[C@@H]1CC[C@@H]1[C@@H]2CC[C@@]2(C)[C@H]1CC[C@]2(C)O", "note": "[Stanozolol]", "HIS4 meiotic recombination assay sensitivity score": -0.39}
{"compound": "COc1cc2c(cc1OC)[C@@]13CCN4CC5=CCO[C@H]6CC(=O)N2[C@H]1[C@H]6[C@H]5C[C@H]43", "note": "[Brucine]", "HIS4 meiotic recombination assay sensitivity score": 0.05}
{"compound": "CNCC(O)c1ccc(O)cc1", "note": "(stereo not drawn) [Synephrine]", "HIS4 meiotic recombination assay sensitivity score": -1.28}
{"compound": "N=C(NCc1ccc(Cl)cc1)SCCCc1c[nH]cn1", "note": "[Clobenpropit]", "HIS4 meiotic recombination assay sensitivity score": -0.07}
{"compound": "CC[C@@H]1C=CC=CC[C@H](C)[C@@H](O)[C@@H](C)C(=O)[C@H](C)[C@@H](O)[C@H](C)C(=O)[C@H](C)[C@@H](O)[C@H](C)C=CC(=O)O[C@H]2[C@@H](C)[C@@H](CC1)O[C@@]1(CC[C@@H](C)[C@@H](C[C@H](C)O)O1)[C@@H]2C", "note": "[Oligomycin c]", "HIS4 meiotic recombination assay sensitivity score": 0.21}
{"compound": "CC(C)[C@]12O[C@H]1[C@@H]1O[C@]13[C@]1(O[C@H]1C[C@H]1C4=C(CC[C@@]13C)C(=O)OC4)[C@@H]2O", "note": "[Triptolide]", "HIS4 meiotic recombination assay sensitivity score": 0.28}
{"compound": "C[C@]12CC[C@H]3[C@@H](CCC4=CC(=O)CC[C@@]43C)[C@@H]1CC[C@@H]2O", "note": "[Testosterone]", "HIS4 meiotic recombination assay sensitivity score": -0.83}
{"compound": "CC(C)CC(N(C)C)C1(c2ccc(Cl)cc2)CCC1", "note": "(stereo not drawn) [Sibutramine hydrochloride]", "HIS4 meiotic recombination assay sensitivity score": 0.96}
{"compound": "Oc1cc2c(cc1O)[C@H]1c3ccccc3CN[C@@H]1CC2", "HIS4 meiotic recombination assay sensitivity score": 2.29}
{"compound": "CNC(=O)Oc1ccc2c(c1)[C@]1(C)CCN(C)[C@@H]1N2C", "note": "[Physostigmine]", "HIS4 meiotic recombination assay sensitivity score": -0.16}
{"compound": "COc1cccc(C2(O)CCCCC2CN(C)C)c1", "note": "(stereo not drawn) [Tramadol]", "HIS4 meiotic recombination assay sensitivity score": -2.65}
{"compound": "CN1C(=O)CN=C(c2ccccc2)c2cc([N+](=O)[O-])ccc21", "note": "[Nimetazepam]", "HIS4 meiotic recombination assay sensitivity score": -0.26}
{"compound": "NCCc1ccccn1", "note": "[2-(2-aminoethyl)pyridine]", "HIS4 meiotic recombination assay sensitivity score": -0.1}
{"compound": "COc1ccc2[nH]cc(CCN)c2c1", "note": "[5-Methoxytryptamine]", "HIS4 meiotic recombination assay sensitivity score": -1.35}
{"compound": "c1ccc2c(c1)Nc1ccccc1S2", "note": "[Phenothiazine]", "HIS4 meiotic recombination assay sensitivity score": 2.62}
{"test_system": "S. cerevisiae NKY1551 his4x/his4B, sporulating", "test": "HIS4 meiotic recombination assay sensitivity score (z-score vs DMSO controls); higher = stronger inhibition of sporulation/recombination, active = hit call of the paper", "conditions": "stock concentration (mM, diluted 1:100): 10.1", "procedure": "as §1"}
{"compound": "CC(NC(C)(C)C)C(=O)c1cccc(Cl)c1", "note": "(stereo not drawn) [Amfebutamone hydrochloride]", "HIS4 meiotic recombination assay sensitivity score": -0.33}
{"compound": "NC(=O)OCCCc1ccccc1", "note": "[Phenprobamate]", "HIS4 meiotic recombination assay sensitivity score": 0.5}
{"compound": "C[N+]1(CCC(C(N)=O)(c2ccccc2)c2ccccc2)CCCCC1", "note": "[Fenpiverinium bromide]", "HIS4 meiotic recombination assay sensitivity score": -1.06}
{"compound": "C=C(C)CN1CC[C@]23c4c5ccc(O)c4O[C@H]2c2[nH]c4ccccc4c2C[C@@]3(O)C1C5", "HIS4 meiotic recombination assay sensitivity score": 3.9}
{"test_system": "S. cerevisiae NKY1551 his4x/his4B, sporulating", "test": "HIS4 meiotic recombination assay sensitivity score (z-score vs DMSO controls); higher = stronger inhibition of sporulation/recombination, active = hit call of the paper", "conditions": "stock concentration (mM, diluted 1:100): 19.9", "procedure": "as §1"}
{"compound": "Cc1ccc(-c2nc3ccc(C)cn3c2CC(=O)N(C)C)cc1", "note": "[Zolpidem tartrate]", "HIS4 meiotic recombination assay sensitivity score": 0.04}
